In ChEMBL document CHEMBL3433997, “St. Jude Leishmania screening dataset” (2016):

What was measured:
Type in all cases: functional
[1] = target: Solute carrier family 2, facilitated glucose transporter member 1 (Homo sapiens) (UniProt P11166); experiment: ST_JUDE_LEISH: Cytotoxicity at 2uM final concentration against transgenic Leishmania Mexicana promastigotes LmGLUT1 that are glucose transport deficient and complemented with the human glucose transporter GLUT1. Activity is measured by DNA content using SYBR green in vitro
[2] = target: Hexose transporter 1 (Plasmodium falciparum) (UniProt O97467); experiment: ST_JUDE_LEISH: Cytotoxicity at 2uM final concentration against transgenic Leishmania Mexicana promastigotes LmPfHT that are glucose transport deficient and complemented with the Plasmodium falciparum hexose transporter. Activity is measured by DNA content using SYBR green in vitro
[3] = target: Glucose transporter (Leishmania mexicana) (UniProt O61059); experiment: ST_JUDE_LEISH: Cytotoxicity at 2uM final concentration against transgenic Leishmania Mexicana promastigotes LmGT2 that are glucose transport deficient and complemented with the L. Mexicana glucose transporter 2. Activity is measured by DNA content using SYBR green in vitro

Sequence of Solute carrier family 2, facilitated glucose transporter member 1 (Homo sapiens) (P11166 whole entry): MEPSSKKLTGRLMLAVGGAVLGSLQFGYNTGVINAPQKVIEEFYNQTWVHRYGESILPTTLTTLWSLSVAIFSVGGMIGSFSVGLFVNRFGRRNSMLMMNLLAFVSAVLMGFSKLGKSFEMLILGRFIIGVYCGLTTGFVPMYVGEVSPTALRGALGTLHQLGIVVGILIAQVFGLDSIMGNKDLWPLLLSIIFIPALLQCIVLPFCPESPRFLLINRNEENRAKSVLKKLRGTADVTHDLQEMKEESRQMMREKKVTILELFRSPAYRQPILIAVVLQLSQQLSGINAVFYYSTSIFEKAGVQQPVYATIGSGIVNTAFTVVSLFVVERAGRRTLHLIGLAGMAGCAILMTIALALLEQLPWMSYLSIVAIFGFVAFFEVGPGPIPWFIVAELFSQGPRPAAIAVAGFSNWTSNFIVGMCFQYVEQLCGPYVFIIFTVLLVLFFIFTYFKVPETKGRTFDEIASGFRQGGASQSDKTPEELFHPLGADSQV

SMILES	inhibition [1] [%]	inhibition [2] [%]	inhibition [3] [%]
COc1cc2s/c(=N\C(=O)c3cccc([N+](=O)[O-])c3)n(C)c2cc1OC	9.71	10.7	6.9
COCCOc1ccc(Nc2nccc(-c3c(-c4cccc(NC(=O)c5c(F)cccc5F)c4)nn4ccccc34)n2)cc1Cl	13.5	11.1	2.52
Cc1ccc(-c2nnc(-c3ccc(C(=O)NC4CCN(Cc5ccc(C#N)cc5)CC4)cc3)o2)cc1Br	8.8	5.73	4.37
Cc1cc(N2CCC(NS(=O)(=O)c3ccccc3)CC2)nc(Nc2cccc(C#N)c2)n1	44.5	41.9	45.6
FC(F)(F)c1ccc(NC(=S)N2CCC(CCN3CCC(c4c[nH]c5ccccc45)CC3)CC2)cc1	5.27	3.8	5.31
CC1(CCN2CCC(c3c[nH]c4cnccc34)CC2)CCCc2c(Br)cccc2C1=O (stereo unspecified)	54.7	25.4	95.5
CC(C)N1CCN(C(=O)c2ccc(CNCCCN3CCN(c4cccc(Cl)c4Cl)CC3)s2)CC1	1.17	1.06	-0.54
CC(C)(C)N1CCC(N(Cc2ccc(-c3ccc(C(F)(F)F)cc3)cc2)C(=O)Cn2c(CCc3cccc(F)c3F)nc(=O)c3cccnc32)CC1	2.09	0.99	0.47
O=C(Nc1ccc(OC2CCN(Cc3ccsc3)C2)c(Cl)c1)c1ccsc1 (stereo unspecified)	2.57	2.64	1.08
CC[C@H](C)CNC(=O)c1cccc(-c2cccc(CNCC3CNCCCO3)c2)n1 (stereo partly specified)	-0.08	-0.61	-0.09
Cc1cc(-c2ccc3c(c2)CCN(CCC2CCC(NC(=O)/C=C/c4cccc(Cl)c4)CC2)CC3)on1 (stereo unspecified)	4.19	3.51	3.57
Clc1ccc(CNc2ccnc(NCCc3coc4ccccc34)n2)c(Cl)c1	5.99	6.11	0.66
c1ccc(CNCc2ccc(-c3ccc(-c4nc5ccccc5[nH]4)cc3)cc2)cc1	20.4	12.9	10
c1ccc2sc(Sc3ncnc4sccc34)nc2c1	2.07	-1.08	0.27
Cc1ccccc1/N=C1\NC(=S)N(c2cccc(C(F)(F)F)c2)C12CCC(C(C)(C)C)CC2 (stereo unspecified)	2.78	2.68	2.58
CC(C)CNCc1ccc(-c2ccc(CN(CCCN3CCN(C)CC3)C(=O)/C=C/c3ccccc3)cc2)cc1	8.73	6.1	3.32

SMILES	inhibition [1] [%]	inhibition [2] [%]	inhibition [3] [%]
Cn1c(N)cc(-c2cccc(I)c2)c2c(=O)nc(N)nc1-2	4.12	4.5	2.89
CC(=O)c1ccc2nc[nH]c(=O)c2c1	99.2	96.3	91.6
CCN1CCCC(CNC(=O)/C(=C/C=C/c2cc3cc(Cl)c(Cl)cc3[nH]2)OC)C1 (stereo unspecified)	-0.41	1.17	1.2
Cc1nc(C)c(CC(=O)Nc2ccc(-c3cccc(-c4nc5cc(C(F)(F)F)ccc5[nH]4)c3)cc2)s1	13	10.6	8.58
NCC(NC(=O)c1ccc(-c2c[nH]c3ncccc23)s1)c1ccccc1 (stereo unspecified)	51.9	56.6	25.9
CC(C)(CNCc1cccc(Oc2cccc(C(F)(F)F)c2)c1)c1nc(-c2ccnc(N)n2)c(-c2ccc(Cl)c(O)c2)[nH]1	6.03	6.79	7.44
Cc1cc(N[C@@H](Cc2ccccc2)C(=O)NCCOc2ccccc2)nc(NCCc2ccccc2)n1	6.59	5.86	3.92
Cc1cc(NC2CCCC2)nc(Nc2ccccc2)n1	16.4	9.56	6.13
CN(C)C(=O)C(CC(=O)NCc1ccccc1Cl)N(C)C.CN(C)C(=O)CC(C(=O)NCc1ccccc1Cl)N(C)C (stereo unspecified)	3.97	4.82	4.89
Cn1nccc1C(=O)NCCNCc1cccc(-c2cccc(-c3nc4cc(F)ccc4[nH]3)c2)c1	3.43	3.28	1.11
NC(=O)Nc1ccc2cn[nH]c2c1	-0.02	0.57	0.33
c1cc(CN2CCCCC2)cc(OCCCNc2ccnc3ccccc23)c1	18	7.87	5.12
CN1CCN(c2cc3c(cc2Cl)CCN3C(=O)Cc2ccc(Cl)c(NC(=O)Nc3cccc([N+](=O)[O-])c3)c2)CC1	-0.26	-1.82	1.55
CN(C)CCN(C)Cc1ccc(-c2ccc(NC(=O)c3cccc(Cl)c3)cc2)cc1	7.23	6.44	6.55
C[C@@H](NC(=O)NC(CCN1CCC2(CC1)CN(S(C)(=O)=O)c1ccccc12)c1ccc(Cl)c(Cl)c1)c1ccccc1 (stereo partly specified)	0.39	4.43	-3.56
CCN(CCN(C)C)Cc1ccc(-c2ccc(NS(=O)(=O)c3cccc(Cl)c3)cc2)cc1	7.37	0.64	-1.5
